Bioassay records deposited in PubChem by Broad Institute.
aSyn UTR act – Activators via SNCA 5'UTR binding, MLPCN. alpha-synuclein 5'UTR reporter, activators screen. activity score, % (tested at 7.5 µM), hits read low. hit rate 7.1% among 300,000. AID 1814, 2009; in the data active means activity score below about -60%
* hit, by the source's call. The list is a sample of the results.

SMILES	aSyn UTR act
Cc1cccc(C(=O)Nc2ccc(N3CCN(S(C)(=O)=O)CC3)cc2)c1	-84*
O=C(CNCc1ccccc1Cl)Nc1ccc2c(c1)OCCO2	-117*
COc1ccc(C(=O)Nc2cc(Cl)ccc2OC(=O)c2ccc(OC)cc2)cc1	-158*
CCc1ccc2[nH]c3nc(C)cc(C)c3c(=O)c2c1	-232*
NC(=O)N/N=C/c1ccc2cccc(OCc3ccccc3)c2n1	60
COc1cc(/C=N/NC(=O)c2ccccn2)ccc1OC(=O)c1ccc(Br)cc1	-84*
COc1cc(/C=N/NC(=O)c2cccc([N+](=O)[O-])c2)ccc1OCc1ccc(C)cc1	-99*
CC1CCN(c2ccc(-c3ccc(NC(=O)C(F)(F)F)cc3)nn2)CC1	71
CCOC(=O)c1ccc(N=c2scc(C)n2CC)cc1	-91*
CCOc1cc2nc(-c3ccc(OC)c(OC)c3)nc(NCCCN3CCOCC3)c2cc1OC	-65*
O=C(NCc1cccs1)c1cc(-c2ccccc2)on1	-112*
O=C(O)c1ccc(COc2ccc(CO)cc2Cl)cc1	-92*
N#CCC(=O)N/N=C/c1ccc(OCc2ccccc2)cc1	-66*
CCN(C(=O)CSc1nnc(Cn2nnc3ccccc32)o1)c1nc(-c2ccccc2)cs1	-105*
COC(=O)CCC(=O)c1oc2ccc(OC)cc2c1N	-62*
O=c1c2ccccc2nnn1CSc1ccccc1	-75*
Cc1nn(-c2ccccn2)c2c1-c1nc(N)ncc1CC2	-101*
Cc1cccc(Cc2nnc(CCC(=O)N(CC3CC3)CC3CCCO3)o2)c1 (stereo not drawn)	-112*
CN(C(=O)C1CCC(=O)N(Cc2cccc(F)c2)C1)C1CCCCC1 (stereo not drawn)	-126*
Cc1cccc(NC(=O)/C=C/c2ccc([N+](=O)[O-])s2)c1	-224*
COc1ccccc1NC(=O)c1nc(S(=O)(=O)Cc2ccccc2)ncc1Cl	71
COc1ccccc1-c1nc(COc2ccc(Cl)cc2Cl)no1	-204*
Clc1c(CSc2nc3ccccc3o2)nc2sccn12	-117*
CC(C)n1nnc(-c2ccc(OCc3ccccc3F)cc2)n1	-100*
CN(C)c1cccc(C(=O)Nc2ccc3nc4n(c(=O)c3c2)CCCCC4)c1	-81*
SMILES	aSyn UTR act
O=S(=O)(Nc1cccc(-c2ccc(N3CCCCCC3)nn2)c1)c1ccc(F)cc1	-146*
Cc1cc(/C=c2\sc3nc4ccccc4n3c2=O)c(C)n1-c1ccc(C(=O)O)cc1	-62*
Cc1ccc2nc(-c3ccc(N4C(=O)CC(N5CCN(CCO)CC5)C4=O)cc3)sc2c1 (stereo not drawn)	-87*
Cc1cccc2c(=O)c(C(=O)NCc3cccs3)c[nH]c12	-110*
O=C(N/N=C/c1sc2ccccc2c1O)c1ccccc1	82
FC(F)(F)c1ccccc1/C=N/Nc1ccccn1	-94*
Cc1ccc2sc(N(CCCN(C)C)C(=O)c3ccc(S(=O)(=O)N(C)Cc4ccccc4)cc3)nc2c1C	-73*
O=C(NC(=S)Nc1cccnc1Cl)c1ccc(F)cc1	-124*
Cn1ccs/c1=N\C(=O)Nc1cccc(Cl)c1	-154*
CCN(CC)CCN(C(=O)c1cc2c(ccc3ccccc32)oc1=O)c1nc2cc3c(cc2s1)OCCO3	78
COc1ccc(NC(=O)n2ncc3cc(Cl)ccc32)cc1OC	-142*
Cc1ccc(C(=O)Nc2cccc(-c3ccc(N4CCOCC4)nn3)c2)cc1	-70*
CCOC(=O)CCS(=O)(=O)c1nc(-c2ccccc2)cc(C(F)(F)F)n1	-129*
CCN(CC)c1ccc(NC(=O)c2cccnc2)cc1	-67*
COc1ccc(OCCOC(=O)c2cccs2)cc1	-66*
CN(C)CCNc1ncnc2c1cnn2-c1ccc(Cl)cc1	-93*
O=C(NCc1cccs1)c1cc(-c2cccs2)on1	-169*
COc1ccc(-c2ccc(SC)nn2)cc1	75
Cc1ccc(NCC(=O)c2ccc(C)cc2)cc1	-125*
Cc1ccc(NC(=O)c2ccc(OCC3CCCO3)cc2)cc1 (stereo not drawn)	-123*
Cc1cc(N)n(-c2ccc3ccccc3c2)n1	-119*
N/C(=N\OCc1ccc([N+](=O)[O-])cc1)c1ccncc1	-83*
COC(=O)c1ccc(COc2cc(C)ccc2C)o1	-149*
O=C(Nc1cc(Br)ccc1O)c1cc(-c2cccs2)on1	-147*
CC(=O)c1cccc(NC(=S)NC(=O)c2ccccc2C)c1	-64*
SMILES	aSyn UTR act
O=C(Nc1ccc(F)cc1)c1nsc(Cl)c1Cl	-178*
O=C(NCCS(=O)(=O)NCCc1ccccc1)c1ccc2c(c1)OCO2	-120*
Brc1ccc2ncnc(NCc3ccco3)c2c1	-64*
CCOc1ccc(NC(=O)C(c2ccccn2)N(C(=O)CCl)c2ccc(OC)cc2)cc1 (stereo not drawn)	-161*
COc1ccc(CNS(=O)(=O)c2cc3c(cc2C)N(C)CCO3)cc1	-65*
CCn1cc(Cl)c(C(=O)Nc2ccccc2C(N)=O)n1	-87*
O=C(Nc1ccc(N2CCCC2)cc1)c1cccc(Cl)c1	-137*
CCCCn1nnc(NC(=O)c2ccc(-c3ccccc3)cc2)n1	-129*
O=C(Nc1cccc2nsnc12)c1ccc2c(c1)OCO2	-110*
Cc1cc(O)c(C(=O)/C=C/c2ccccc2Br)c(=O)o1	-171*
Clc1ccc(-c2nnc(SCc3ccon3)o2)c(Cl)c1	-69*
COc1ccc2c(c1)CC/C(=C\Nc1ccc3c(c1)OCO3)C2=O	-197*
CC(C)(C)C(=O)Nc1nnc(SCc2ccc(F)cc2)s1	-82*
O=C(Nc1nnc(SCc2ccccc2)s1)c1cc2c(s1)CCCC2	-80*
Cc1ccc(C(=O)O/N=C(\N)c2cccnc2)cc1[N+](=O)[O-]	-125*
c1ccc(C2=NNC(=NC3CC3)SC2)cc1	58
O=C(Cn1c(=O)sc2ccccc21)NCc1ccccn1	-68*
Cc1nc(-c2ccccc2)nc2[nH]c(=O)n(-c3ccccc3)c(=O)c12	-93*
CCc1ccc(OCC(=O)O/N=C(\N)c2ccncc2)c(Br)c1	-136*
Cc1ccc2nc(Cc3ccc(N)cc3)oc2c1	-108*
COc1ccc(C(=O)Nn2c(SCC(=O)NCc3ccccc3)nc3ccccc3c2=O)cc1	77
COc1ccc(C(=O)Nc2cccc(-c3nnc(-c4ccco4)o3)c2)cc1	-93*
O=C(Nc1ccc(C(F)(F)F)cc1)c1ccccc1Br	-82*
Cc1nc(C)c(-c2csc(NCc3ccco3)n2)s1	-99*
Cc1cccnc1CN1CCN(C(=O)CCc2nnc(CCc3ccccc3)o2)CC1	-72*
SMILES	aSyn UTR act
Cc1c(C(=O)O)cccc1-c1ccc(/C=N/n2cnnc2)o1	-79*
O=C(/C=C/c1ccccc1)/C=C/c1ccccc1	-112*
CCn1nc(NC(=O)C2CCCO2)c2cc3cc(C)ccc3nc21 (stereo not drawn)	-90*
O=C(Nc1ccccc1)c1nnn(Cc2ccccc2)c1NC(=O)C(F)(F)F	-72*
Clc1ccc(-c2nnc(-c3ccccc3)c(N3CCSCC3)n2)cc1	-62*
COc1cc(/C=C2/C(=N)N3N=C(CC(=O)N4CCOCC4)SC3=NC2=O)ccc1OCc1ccccc1	-129*
Cc1cc(O)c(C)c(O)c1/C=N/NC(=O)c1cccnc1	69
CCN1CCN(c2c(Cl)cccc2NC(=O)c2ccc([N+](=O)[O-])o2)CC1	79
NC(=O)c1cnn(-c2ccc3ccccc3c2)c1N	-125*
COc1ccc(-c2oc3ccc(N4CCOCC4)cc3c2C#CC2(O)CCCCC2)cc1	-118*
Cc1ccc(SCC(=O)Nc2ccc(-c3nnc(-c4ccco4)o3)cc2)cc1	-106*
Cc1ccc(C(=O)Nc2nc(=O)n(C(=O)c3ccccc3Cl)s2)cc1	-104*
O=C(/C=C/c1ccc(Cl)cc1Cl)Nc1cccc(S(=O)(=O)NC2=NCCCCC2)c1	-67*
CC(/C=C/c1ccccc1)=N\Nc1ccccc1[N+](=O)[O-]	-150*
Cc1c(C(=O)/C=C/c2cccs2)oc2ccc(F)cc12	-202*
